{
  "source": "the supplement of paper PMC8728848",
  "binders": {"B1": {"name": "Latrophilin-3 (Homo sapiens), Q9HAR2 (protein)", "chain": "MWPSQLLIFMMLLAPIIHAFSRAPIPMAVVRRELSCESYPIELRCPGTDVIMIESANYGRTDDKICDSDPAQMENIRCYLPDAYKIMSQRCNNRTQCAVVAGPDVFPDPCPGTYKYLEVQYECVPYKVEQKVFLCPGLLKGVYQSEHLFESDHQSGAWCKDPLQASDKIYYMPWTPYRTDTLTEYSSKDDFIAGRPTTTYKLPHRVDGTGFVVYDGALFFNKERTRNIVKFDLRTRIKSGEAIIANANYHDTSPYRWGGKSDIDLAVDENGLWVIYATEQNNGKIVISQLNPYTLRIEGTWDTAYDKRSASNAFMICGILYVVKSVYEDDDNEATGNKIDYIYNTDQSKDSLVDVPFPNSYQYIAAVDYNPRDNLLYVWNNYHVVKYSLDFGPLDSRSGQAHHGQVSYISPPIHLDSELERPSVKDISTTGPLGMGSTTTSTTLRTTTLSPGRSTTPSVSGRRNRSTSTPSPAVEVLDDMTTHLPSASSQIPALEESCEAVEAREIMWFKTRQGQIAKQPCPAGTIGVSTYLCLAPDGIWDPQGPDLSNCSSPWVNHITQKLKSGETAANIARELAEQTRNHLNAGDITYSVRAMDQLVGLLDVQLRNLTPGGKDSAARSLNKAMVETVNNLLQPQALNAWRDLTTSDQLRAATMLLHTVEESAFVLADNLLKTDIVRENTDNIKLEVARLSTEGNLEDLKFPENMGHGSTIQLSANTLKQNGRNGEIRVAFVLYNNLGPYLSTENASMKLGTEALSTNHSVIVNSPVITAAINKEFSNKVYLADPVVFTVKHIKQSEENFNPNCSFWSYSKRTMTGYWSTQGCRLLTTNKTHTTCSCNHLTNFAVLMAHVEVKHSDAVHDLLLDVITWVGILLSLVCLLICIFTFCFFRGLQSDRNTIHKNLCISLFVAELLFLIGINRTDQPIACAVFAALLHFFFLAAFTWMFLEGVQLYIMLVEVFESEHSRRKYFYLVGYGMPALIVAVSAAVDYRSYGTDKVCWLRLDTYFIWSFIGPATLIIMLNVIFLGIALYKMFHHTAILKPESGCLDNIKSWVIGAIALLCLLGLTWAFGLMYINESTVIMAYLFTIFNSLQGMFIFIFHCVLQKKVRKEYGKCLRTHCCSGKSTESSIGSGKTSGSRTPGRYSTGSQSRIRRMWNDTVRKQSESSFITGDINSSASLNREGLLNNARDTSVMDTLPLNGNHGNSYSIASGEYLSNCVQIIDRGYNHNETALEKKILKELTSNYIPSYLNNHERSSEQNRNLMNKLVNNLGSGREDDAIVLDDATSFNHEESLGLELIHEESDAPLLPPRVYSTENHQPHHYTRRRIPQDHSESFFPLLTNEHTEDLQSPHRDSLYTSMPTLAGVAATESVTTSTQTEPPPAKCGDAEDVYYKSMPNLGSRNHVHQLHTYYQLGRGSSDGFIVPPNKDGTPPEGSSKGPAHLVTSL"}},
  "assay_in_all_cases": "glycan array binding signal (z-score within array); higher = stronger binding",
  "conditions_in_all_cases": "glycan notation: IUPAC condensed, linker removed",
  "key": {"[1]": {"target": "GlcNAc(b1-2)Gal(b1-3)GalNAc", "summary_of_the_method": "(§1)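 Arrays were curated from the Consortium for Functional Glycomics database, 3228 in total, and kept only where the protein sequence was available. Binding is expressed as a within-array Z-score. This score was averaged across arrays of the same protein sequence at different concentrations or buffers and across linkers, and negative values can be read as non-binding.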"}, "[2]": {"target": "GlcNAc(b1-2)[GlcNAc(b1-4)]Man(a1-3)[GlcNAc(b1-2)Man(a1-6)]Man(b1-4)GlcNAc(b1-4)GlcNAc", "summary_of_the_method": "as §1"}, "[3]": {"target": "GlcNAc(b1-2)[GlcNAc(b1-6)]Man(a1-6)[GlcNAc(b1-2)Man(a1-3)][GlcNAc(b1-4)]Man(b1-4)GlcNAc(b1-4)GlcNAc", "summary_of_the_method": "as §1"}, "[4]": {"target": "GlcNAc(b1-4)GlcNAc(b1-4)GlcNAc(b1-4)GlcNAc(b1-4)GlcNAc", "summary_of_the_method": "as §1"}, "[5]": {"target": "Man(a1-2)Man(a1-3)[Man(a1-2)Man(a1-6)]Man", "summary_of_the_method": "as §1"}, "[6]": {"target": "Man(a1-2)Man(a1-3)[Man(a1-2)Man(a1-6)]Man(a1-6)[Man(a1-2)Man(a1-2)Man(a1-3)]Man", "summary_of_the_method": "as §1"}, "[7]": {"target": "Man(a1-2)Man(a1-3)[Man(a1-2)Man(a1-6)]Man(a1-6)[Man(a1-2)Man(a1-2)Man(a1-3)]Man(b1-4)GlcNAc(b1-4)GlcNAc", "summary_of_the_method": "as §1"}, "[8]": {"target": "Neu5Ac(a2-3)Gal(b1-3)[Fuc(a1-4)]GlcNAc(b1-3)Gal(b1-3)[Fuc(a1-4)]GlcNAc", "summary_of_the_method": "as §1"}, "[9]": {"target": "Neu5Ac(a2-3)Gal(b1-4)GlcNAc(b1-2)Man(a1-3)[GlcNAc(b1-2)Man(b1-4)GlcNAc(b1-2)Man(a1-6)]Man(b1-4)GlcNAc(b1-4)GlcNAc", "summary_of_the_method": "as §1"}, "[10]": {"target": "Neu5Ac(a2-3)Gal(b1-4)GlcNAc(b1-3)GalNAc", "summary_of_the_method": "as §1"}, "[11]": {"target": "Neu5Ac(a2-3)Gal(b1-4)[Fuc(a1-3)]GlcNAc(b1-3)GalNAc", "summary_of_the_method": "as §1"}, "[12]": {"target": "Neu5Ac(a2-3)GalNAc(b1-4)GlcNAc", "summary_of_the_method": "as §1"}, "[13]": {"target": "Neu5Ac(a2-3)[Neu5Ac(a2-6)]GalNAc", "summary_of_the_method": "as §1"}, "Neu5Ac(a2-6)Gal(b1-4)Glc": {"target": "Neu5Ac(a2-6)Gal(b1-4)Glc", "summary_of_the_method": "as §1"}, "[14]": {"target": "Neu5Ac(a2-8)Neu5Ac(a2-8)Neu5Ac(a2-3)[GalNAc(b1-4)]Gal(b1-4)Glc", "summary_of_the_method": "as §1"}, "[15]": {"target": "Neu5Ac9Ac(a2-6)Gal(b1-4)GlcNAc", "summary_of_the_method": "as §1"}},
  "note": "This excerpt belongs to a sample that is enriched for the strongest signals.",
  "data": [
    {"binder": "B1", "values": [
      {"measurement": "glycan array binding signal (z-score)", "setting": "[1]", "result": 1.25},
      {"measurement": "glycan array binding signal (z-score)", "setting": "[2]", "result": 0.886},
      {"measurement": "glycan array binding signal (z-score)", "setting": "[3]", "result": -0.448},
      {"measurement": "glycan array binding signal (z-score)", "setting": "[4]", "result": 0.111},
      {"measurement": "glycan array binding signal (z-score)", "setting": "[5]", "result": -1.71},
      {"measurement": "glycan array binding signal (z-score)", "setting": "[6]", "result": 0.047},
      {"measurement": "glycan array binding signal (z-score)", "setting": "[7]", "result": 1.12},
      {"measurement": "glycan array binding signal (z-score)", "setting": "[8]", "result": 6.27},
      {"measurement": "glycan array binding signal (z-score)", "setting": "[9]", "result": 0.035},
      {"measurement": "glycan array binding signal (z-score)", "setting": "[10]", "result": 0.708},
      {"measurement": "glycan array binding signal (z-score)", "setting": "[11]", "result": 3.18},
      {"measurement": "glycan array binding signal (z-score)", "setting": "[12]", "result": -0.972},
      {"measurement": "glycan array binding signal (z-score)", "setting": "[13]", "result": -1.4},
      {"measurement": "glycan array binding signal (z-score)", "setting": "Neu5Ac(a2-6)Gal(b1-4)Glc", "result": 1.15},
      {"measurement": "glycan array binding signal (z-score)", "setting": "[14]", "result": -1.01},
      {"measurement": "glycan array binding signal (z-score)", "setting": "[15]", "result": -0.383}
    ]}
  ]
}
